Giardia kill: kills Giardia lamblia | Giardia lamblia trophozoite viability | activity change, % at 7.66 µM, hits read low | 0.15% of 340,000 active; in the data active = activity change below about -80%; inconclusive = between about -30% and that limit;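 also: parasites exposed to compound for two days anaerobically before the ATP read; % is scaled to controls: 0 for no effect and ±100 for the full control effect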
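Trophozoite viability was measured as ATP-dependent luminescence, read 15-30 min after reagent addition. Before that, parasites at 100 cells/well were exposed to compounds for 48 h, anaerobically, at 37 deg C.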
KB-V1 MDR tox: kills drug-selected multidrug resistant KB-V1 cells; KB-V1 MDR cells viability, CellTiter-Glo, 72 h; Potency, µM (series often up to 46.1 µM), usual class: cytotoxic; 3.4% of 400,000 active; AID 1347076; also: potency is read from the fitted curve at half-maximal effect; % is scaled to controls: 0 for no effect and ±100 for the full control effect; nearly all actives have a fitted effect of over 60% in size
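Drug-selected KB-V1 cells, grown in DMEM lacking phenol red with 10% FBS, receive compound titrations; after three days at 37 degrees C, surviving cell ATP is quantified by CellTiter-Glo luminescence and responses normalized and curve-fitted.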
ASM inhibitor: inhibitors of human secretory acid sphingomyelinase | P17405 | AID 504937 | Potency, µM (top dose mostly 57.5 µM), without a hit: at the highest dose activity change, negative = inhibition, actives largely listed as inhibitors | placental ASM, HMU-PC fluorogenic substrate, 60 min | 0.006% of 340,000 active; also: potency is read from the fitted curve at half-maximal effect
Target sequence (P17405 47-631 limits assumed): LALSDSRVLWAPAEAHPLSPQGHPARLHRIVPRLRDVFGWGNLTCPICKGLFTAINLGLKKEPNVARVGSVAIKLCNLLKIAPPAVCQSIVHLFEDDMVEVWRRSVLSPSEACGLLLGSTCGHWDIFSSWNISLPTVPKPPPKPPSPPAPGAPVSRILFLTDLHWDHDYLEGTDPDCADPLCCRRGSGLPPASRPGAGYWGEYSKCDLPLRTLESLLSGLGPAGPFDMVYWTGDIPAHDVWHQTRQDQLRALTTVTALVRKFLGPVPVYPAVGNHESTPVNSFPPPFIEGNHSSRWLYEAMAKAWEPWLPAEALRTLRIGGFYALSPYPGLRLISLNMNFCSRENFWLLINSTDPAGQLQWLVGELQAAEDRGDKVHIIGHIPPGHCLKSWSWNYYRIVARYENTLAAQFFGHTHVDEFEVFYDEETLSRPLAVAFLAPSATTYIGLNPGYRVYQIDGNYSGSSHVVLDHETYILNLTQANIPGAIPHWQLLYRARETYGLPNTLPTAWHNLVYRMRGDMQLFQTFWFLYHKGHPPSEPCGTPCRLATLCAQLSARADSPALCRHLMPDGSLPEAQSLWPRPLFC
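HMU-PC0 cleavage (9 uM final) by human placental ASM, 60 min at 37 °C following 10 min compound exposure at RT; stopped at pH 10, fluorescence Ex 386/Em 447 nm.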
MCF10A rereplic: inducers of DNA re-replication in MCF 10A breast cells. Potency, µM (titrated, usually from 46.1 µM), inactives show at the highest dose activity, positive = re-replication, usual class: activators. MCF 10A DNA re-replication, Hoechst nuclear intensity, 48 h. 2.9% of 350,000 active; also: potency is read from the fitted curve at half-maximal effect; % of control where 0% means no effect; nearly all actives have a fitted effect of over 50% in size
KB-3-1 tox: kills parental KB-3-1 adenocarcinoma cells; KB-3-1 viability, CellTiter-Glo ATP luminescence, 72 h; Potency, µM (doses to about 46.1 µM), actives largely listed as cytotoxic; 1.4% of 400,000 active; AID 1347075; also: potency is read from the fitted curve at half-maximal effect; % is scaled to controls: 0 for no effect and ±100 for the full control effect; nearly all actives have a fitted effect of over 60% in size
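Screening of KB-3-1 cells (DMEM, 10% FBS, phenol-red free) ran from lowest to highest compound concentration; after 72 h at 37 °C viability was read luminescently and curves fitted.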
SW480 rereplic: DNA re-replication induction in SW480 cells; SW480 DNA re-replication, Hoechst DNA content imaging, 48 h; Potency, µM (titrated, usually from 46.1 µM), inactives show at the highest dose re-replication activation, hits mostly activators; 1.8% of 340,000 active; also: potency is read from the fitted curve at half-maximal effect; % of control where 0% means no effect; nearly all actives have a fitted effect of over 55% in size
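Treated cells incubate 48 hr (37 C, 5% CO2), are stained 40 min with Hoechst, and nuclear fluorescence is enumerated; a rise in nuclei with high DNA signal marks re-replication.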
Active calls of the source: *; i = inactive; ? = inconclusive; · = not tested or not shown; [ ] = dose if it differs, or a comment. Most compounds without a hit are left out; they make up all but 6.9% or so of the library. Unless noted, calls follow the shape of the dose curve; as a rule, active = well fitted curve in the direction sought with a large enough effect; inconclusive = small, poorly fitted or top-dose-only effect, or another doubt; inactive = no such curve, though single readings can be large; an effect the other way counts as inactive or inconclusive.

SMILES	Giardia kill	KB-V1 MDR tox	ASM inhibitor	MCF10A rereplic	KB-3-1 tox	SW480 rereplic
CN(C)CCCn1cnc2c(c1=N)C(c1ccccc1)c1ccc3ccccc3c1O2 (configuration not stated)	?	i	-5.4%	18.4µM*	i	4.5%
CCOC(=O)C(CC)(CC)C(=O)/C=C/c1cccc(Br)c1	-10.2	?	-9.4%	18.4µM*	?	?
CC(=O)N1CCN(c2ccccc2NC(=O)c2ccc(Br)o2)CC1	7.0	?	-1.0%	4.3%	i	-7.6%
O=c1c2cnn(-c3ccccc3)c2nc(-c2ccco2)n1-c1ccccc1	0.7	5.17µM*	-3.3%	?	14.6µM*	-1.3%
CCC1CCCCN1C(=O)COc1cccc2c1CCN(C)C2=O (configuration not stated)	11.1	20.6µM*	-0.4%	-3.9%	i	-5.5%
CNc1ncnc2c1ncn2[C@H]1CN(CCc2ccccc2)C[C@@H](CO)O1	·	i	·	·	i	·
Cc1cccc(NC(=O)c2ccc(S(=O)(=O)NCc3ccco3)cc2)n1	-28.9	?	1.7%	10.4%	i	11.2%
O=C1OCCN1C(=O)[C@H]1[C@H](c2ccc(Cl)cc2)C(c2cccc(Cl)c2)=NN1c1ccccc1	0.5	i	i	?	i	11.6µM*
COCCn1c(SCc2cccc([N+](=O)[O-])c2)nc2ccccc2c1=O	10.9	11.6µM*	-6.5%	9.2%	i	-7.3%
O=C(CCCc1nc(-c2ccc(Cl)cc2)no1)NC1CCCCC1	12.4	11.6µM*	-2.8%	16.4%	?	-1.3%
CC1CCCN(CCOc2ccc3ccccc3c2Br)C1 (configuration not stated)	-5.9	?	-3.5%	14.6µM*	?	-6.8%
CCCCCc1nnc(N)s1	-8.9	i	3.5%	0.7%	i	-3.7%
Cc1cccc(NC(=O)CSc2cccc3cccnc23)c1C	11.5	i	1.6%	-11.3%	i	1.8%
COc1cc(C(=O)OC2CC3CCC2(C)C3(C)C)ccc1OC(C)=O (configuration not stated)	4.3	?	-1.3%	14.6µM*	i	?
CC[C@@H]1C(c2ccc(F)cc2)=NN(c2ccc(Br)cc2)[C@H]1C(=O)N1CCOC1=O	11.6	i	399.7%	16.4µM*	i	0.581µM*
O=C(C/C=N/OCc1c(Cl)cccc1Cl)c1ccc(Cl)cc1	6.0	i	-1.4%	23.1µM*	i	16.1%
CCC(NC(=O)Nc1nnc(C(F)(F)F)s1)(C(F)(F)F)C(F)(F)F	1.2	4.11µM*	-3.9%	?	10.3µM*	?
CC(=O)c1ccc(NC(=O)Cn2cc(S(=O)(=O)Cc3cccc(Cl)c3)c3ccccc32)cc1	·	i	·	·	i	·
COCCCNC(=O)CCn1c(=O)c2ccccc2n(CC(=O)Nc2c(C)cc(C)cc2C)c1=O	·	i	·	·	i	·
Cc1cnc(C(=O)Nc2ccc(N3CCN(C(=O)OC(C)(C)C)CC3)cc2)cn1	-26.9	i	-2.5%	?	5.8µM*	?
CCOC(=O)N1CCN(c2c(NCc3ccccc3OC)c(=O)c2=O)CC1	22.0	i	-0.8%	6.4%	i	?
COc1cccc(NC(=O)CCC(=O)Nc2ccc3nc(N4CCOCC4)cc(C)c3c2)c1	11.1	i	i	-1.4%	i	?
O=C(NNC(=S)Nc1ccccc1)c1cc(-c2cccnc2)nc2ccccc12	-6.9	i	4.7%	-1.7%	i	-1.5%
CCCNS(=O)(=O)c1ccc2nc(NC(=O)c3ccc(F)cc3)sc2c1	·	i	·	·	i	·
Cc1c(Cl)cccc1NC(=O)c1cc(-c2cccc(Cl)c2)on1	·	?	·	·	i	·
SMILES	Giardia kill	KB-V1 MDR tox	ASM inhibitor	MCF10A rereplic	KB-3-1 tox	SW480 rereplic
CCN(CC)c1nc2ccccc2nc1C(C#N)C(=O)NCCc1ccccc1 (configuration not stated)	-16.9	i	366.4%	18.4µM*	i	?
CC1CCCC(C)N1C(=O)COC(=O)c1cccc(S(=O)(=O)N(C)c2ccccc2)c1 (configuration not stated)	25.0	i	-1.2%	17.0%	i	-35.4%
O=C(NCc1ccco1)c1cc(C(=O)C2CCCCC2)c[nH]1	-2.7	10.3µM*	0.8%	18.9%	i	-0.6%
CCN(Cc1ccccc1)C(c1cc2cc(C)cc(C)c2[nH]c1=O)c1nnnn1CCOC (configuration not stated)	2.7	i	4.1%	1.3%	i	5.4%
COc1ccc(CCNS(=O)(=O)c2cc(-c3cc(C)no3)ccc2OC)cc1OC	·	i	·	·	i	·
N#CNC(=Nc1ccc(F)cc1)SCc1ccccc1	8.2	i	0.1%	?	i	3.66µM*
O=C(CSc1ccc(Cl)cc1)N/N=C/c1ccc([N+](=O)[O-])o1	-94.6*	i	-9.5%	9.2µM*	i	20.6µM*
C[C@]12C[C@H](O)[C@H]3[C@@H](CCC4=CC(=O)CC[C@@]43C)[C@@H]1CC[C@@H]2C(=O)CO	2.4	?	7.2%	3.2%	i	0.3%
O=C1N/C(=N\N=C\c2cccs2)SC1Cc1ccc(Cl)cc1Cl (configuration not stated)	27.2	?	-3.5%	20.7%	7.31µM*	-82.3%
Cc1cccc(-c2nc(SCC(=O)N(C)c3ccccc3)c3c(=O)n(C)c(=O)n(C)c3n2)c1	·	i	·	·	i	·
CC(C)CCn1c(=O)c2cccnc2n(CC(=O)Nc2ccccc2F)c1=O	·	i	·	·	i	·
COc1c2c(c3c(c1OC)c(=O)c1ccccc1n3C)OCO2	-2.8	13µM*	3.8%	9.8%	i	14.7%
N#Cc1c(NCCN)nc(-c2ccco2)c2c1CCCC2	-15.0	?	i	11.6µM*	?	18.4µM*
COc1ccc(C(CC(=O)Nc2ccc(F)c(Cl)c2)N2Cc3ccccc3C2=O)cc1OC (configuration not stated)	·	18.4µM*	·	·	i	·
N#Cc1nc(COc2ccc(-c3ccccc3)cc2)oc1NCCCN1CCOCC1	-4.8	i	-9.8%	11.2µM*	?	?
CCC(=O)N1CCc2cc(S(=O)(=O)NC(C(=O)Nc3cc(OC)cc(OC)c3)C(C)C)ccc21 (configuration not stated)	·	i	·	·	i	·
O=C(Nc1cccnc1)c1cc2c(s1)-c1ccccc1OC2	7.7	i	13.8%	0.5%	i	13.8%
CC(C)C[C@H]1CNC(=S)N1CC1CCCN1C[C@H](Cc1ccccc1)N1C[C@H](Cc2ccc(O)cc2)N(CC2CCCCC2)C1=S (some centres not stated)	-8.0	?	?	-41.0%	?	4.61µM*
O=C(NCCN1C(=O)S/C(=C\c2ccc(Cl)c(Cl)c2)C1=O)c1cnccn1	-0.7	i	0.9%	?	i	1.5%
Cc1onc(-c2ccc(Br)cc2)c1C(=O)Nc1ccc(Br)cc1F	·	i	·	·	i	·

Screening data deposited in PubChem BioAssay by National Center for Advancing Translational Sciences (NCATS).
